In PMC5540273 (PLoS ONE, 2017):

What was measured:
Details in all cases: concentration: 1 μM, replicates: in singlicate; n = 1
[1] = system: QSK
[2] = system: RAF1
[3] = system: RET
[4] = system: RIOK1
[5] = system: RIOK2
[6] = system: RIOK3
[7] = system: RIPK1
[8] = system: RIPK2
[9] = system: RIPK4
[10] = system: RIPK5
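Also: KINOMEscan kinase panel screen.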

Row | SMILES | %Inh [1] | %Inh [2] | %Inh [3] | %Inh [4] | %Inh [5] | %Inh [6] | %Inh [7] | %Inh [8] | %Inh [9] | %Inh [10]
1 | CC(C)(C)c1ccc(C(=O)Nc2cn3cc(-c4cccnc4)ccc3n2)cc1 | 0% | 0% | 14% | 34% | 33% | 9% | 27% | 26% | 0% | 17%
2 | O=C(Nc1n[nH]c2cc(-c3cccc(F)c3F)ccc12)C1CC1 [SB-733894] | 26% | 12% | 0% | 47% | 0% | 52% | 72% | 0% | 18% | 31%
3 | Cc1ccc(-c2cc(-c3c[nH]nc3-c3ccccn3)ccn2)cc1 [GW684088] | 0% | 21% | 6% | 18% | 0% | 3% | 28% | 27% | 0% | 3%
4 | Cc1csc(-c2nc(Nc3ccncc3)c3ccccc3n2)n1 [GW869640] | 35% | 0% | 0% | 38% | 39% | 1% | 0% | 52% | 44% | 34%
5 | COc1ccc(Nc2nccc(-c3cccc(NC(=O)c4cc5cc(F)ccc5[nH]4)c3)n2)cc1 [GSK1229782] | 3% | 13% | 14% | 72% | 3% | 50% | 22% | 17% | 0% | 25%
6 | Fc1cccc(COc2nnc(-c3ccc4c(c3)CCO4)o2)c1 | 7% | 4% | 5% | 9% | 0% | 0% | 0% | 0% | 0% | 15%
7 | Cc1cc(N2Cc3ccccc3C2)nc(Nc2ccc(S(=O)(=O)N3CCOCC3)cc2)n1.Cl [GSK1669917] | 2% | 0% | 0% | 24% | 0% | 25% | 0% | 0% | 98.9% | 6%
8 | COc1ccccc1-c1ccc2c(NC(=O)C3CC3)n[nH]c2n1 [SB-711239] | 16% | 38% | 11% | 20% | 9% | 0% | 10% | 33% | 0% | 0%
9 | Cc1cccc(-c2nc(Nc3cccc(C(N)=O)c3)c3ccccc3n2)n1 [GW876019] | 0% | 17% | 0% | 50% | 0% | 26% | 19% | 0% | 0% | 0%
10 | O=C(Nc1ccc2c(c1)OCO2)NC1CCN(c2ccnc(Nc3ccc(F)cc3)n2)C1 (centres unmarked) [GSK1379724] | 8% | 16% | 22% | 9% | 0% | 5% | 0% | 0% | 11% | 0%
11 | COc1ccc(Nc2nccc(NCCNC(=O)Nc3ccccc3F)n2)cc1 [GSK1379901] | 3% | 20% | 17% | 40% | 0% | 39% | 33% | 22% | 11% | 6%
12 | Cn1cncc1-c1ccc2ncnc(Nc3ccc(OCc4ccccc4)cc3)c2c1 [GW320571] | 16% | 13% | 0% | 32% | 26% | 15% | 18% | 93.1% | 0% | 0%
13 | Cc1cccc(-c2nc(C)cc(Nc3ccncc3)n2)n1 [GSK257997] | 0% | 100% | 18% | 20% | 16% | 14% | 8% | 19% | 7% | 0%
14 | COc1cc2nccc(Nc3ccc(NC(=O)c4ccc(C)cc4)c(O)c3)c2cc1OC.Cl [GW440132] | 2% | 5% | 49% | 46% | 13% | 0% | 4% | 17% | 0% | 0%
15 | COc1cccc(NC(=O)NC2CCN(c3ccnc(Nc4ccc(F)cc4)n3)C2)c1 (centres unmarked) [GSK1379721] | 3% | 3% | 0% | 16% | 0% | 13% | 29% | 2% | 17% | 18%
16 | COc1ccc(CNC(=O)NC2CCN(c3ccnc(Nc4cc(OC)c(OC)c(OC)c4)n3)C2)cc1 (centres unmarked) [GSK1379748] | 0% | 0% | 0% | 35% | 0% | 32% | 17% | 16% | 28% | 48%
17 | Cl.NC(=O)c1cccc(Nc2nccc(Nc3ccc(Oc4cccc(Cl)c4)c(Cl)c3)n2)c1 [GW659008] | 9% | 0% | 3% | 37% | 21% | 23% | 27% | 95.8% | 72% | 0%
